Test results as given in ChEMBL document CHEMBL5308504, “Tm Shift (DSF) assay results for EUbOPEN Chemogenomics Library” (2023).

Columns and labels:
Settings in all cases: Compound concentration 20.0 uM, Protein concentration 2.0 uM, Result type QC Liability
[1] = molecular target: Tyrosine-protein kinase ABL1 (Homo sapiens) (UniProt P00519)
[2] = molecular target: Cyclin-dependent kinase 2 (Homo sapiens) (UniProt P24941)
[3] = molecular target: Casein kinase I isoform delta (Homo sapiens) (UniProt P48730)
Casein kinase I isoform delta (Homo sapiens), sequence (P48730 whole entry, looked up, canonical isoform): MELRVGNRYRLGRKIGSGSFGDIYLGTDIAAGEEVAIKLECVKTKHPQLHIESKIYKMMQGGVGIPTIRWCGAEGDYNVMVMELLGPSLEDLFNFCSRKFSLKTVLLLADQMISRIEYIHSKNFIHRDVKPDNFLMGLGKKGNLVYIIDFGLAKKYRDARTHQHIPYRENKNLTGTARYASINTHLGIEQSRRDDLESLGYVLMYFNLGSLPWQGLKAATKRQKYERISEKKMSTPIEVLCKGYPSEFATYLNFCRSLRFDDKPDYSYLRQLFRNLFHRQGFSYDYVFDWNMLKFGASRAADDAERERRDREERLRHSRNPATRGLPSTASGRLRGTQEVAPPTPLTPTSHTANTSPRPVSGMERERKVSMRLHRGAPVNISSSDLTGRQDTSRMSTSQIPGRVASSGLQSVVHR

[4] = molecular target: Glycogen synthase kinase-3 beta (Homo sapiens) (UniProt P49841)
Glycogen synthase kinase-3 beta (Homo sapiens), sequence (P49841 whole entry, looked up): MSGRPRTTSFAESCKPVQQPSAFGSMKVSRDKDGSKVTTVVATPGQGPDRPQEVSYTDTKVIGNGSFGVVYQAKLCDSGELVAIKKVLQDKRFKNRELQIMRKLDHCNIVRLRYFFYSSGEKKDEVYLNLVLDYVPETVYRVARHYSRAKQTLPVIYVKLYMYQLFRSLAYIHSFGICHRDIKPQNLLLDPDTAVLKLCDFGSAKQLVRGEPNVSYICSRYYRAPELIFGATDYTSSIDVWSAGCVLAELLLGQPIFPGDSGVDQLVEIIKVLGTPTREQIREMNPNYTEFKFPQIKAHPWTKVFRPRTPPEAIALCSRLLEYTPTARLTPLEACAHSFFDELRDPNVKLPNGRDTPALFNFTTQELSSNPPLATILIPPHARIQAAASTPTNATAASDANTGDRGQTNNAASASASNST

[5] = molecular target: Mitogen-activated protein kinase 1 (Homo sapiens) (UniProt P28482)
Mitogen-activated protein kinase 1 (Homo sapiens), sequence (P28482 whole entry): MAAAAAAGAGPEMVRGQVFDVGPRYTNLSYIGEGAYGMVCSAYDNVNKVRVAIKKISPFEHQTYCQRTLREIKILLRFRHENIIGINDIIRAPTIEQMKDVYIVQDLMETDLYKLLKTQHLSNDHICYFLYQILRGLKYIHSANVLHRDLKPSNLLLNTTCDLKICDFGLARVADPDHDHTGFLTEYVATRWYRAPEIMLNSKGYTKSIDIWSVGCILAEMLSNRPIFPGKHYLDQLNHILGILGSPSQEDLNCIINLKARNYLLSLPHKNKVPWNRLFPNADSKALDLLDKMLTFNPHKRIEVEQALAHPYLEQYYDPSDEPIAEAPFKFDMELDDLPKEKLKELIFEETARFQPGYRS

[6] = molecular target: T1, Aurora kinase A (Homo sapiens) (UniProt O14965)
T1 sequence (whole entry): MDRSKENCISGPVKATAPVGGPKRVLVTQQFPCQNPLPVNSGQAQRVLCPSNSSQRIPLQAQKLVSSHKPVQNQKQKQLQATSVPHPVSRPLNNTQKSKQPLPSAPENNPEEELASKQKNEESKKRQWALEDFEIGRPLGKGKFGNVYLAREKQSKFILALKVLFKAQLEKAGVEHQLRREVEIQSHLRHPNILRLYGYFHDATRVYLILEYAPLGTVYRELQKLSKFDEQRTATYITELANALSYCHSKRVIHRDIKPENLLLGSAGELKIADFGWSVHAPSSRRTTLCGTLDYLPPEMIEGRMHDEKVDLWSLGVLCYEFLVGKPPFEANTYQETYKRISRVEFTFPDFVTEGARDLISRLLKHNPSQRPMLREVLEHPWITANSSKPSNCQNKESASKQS

Tyrosine-protein kinase ABL1 (Homo sapiens), sequence (P00519 whole entry): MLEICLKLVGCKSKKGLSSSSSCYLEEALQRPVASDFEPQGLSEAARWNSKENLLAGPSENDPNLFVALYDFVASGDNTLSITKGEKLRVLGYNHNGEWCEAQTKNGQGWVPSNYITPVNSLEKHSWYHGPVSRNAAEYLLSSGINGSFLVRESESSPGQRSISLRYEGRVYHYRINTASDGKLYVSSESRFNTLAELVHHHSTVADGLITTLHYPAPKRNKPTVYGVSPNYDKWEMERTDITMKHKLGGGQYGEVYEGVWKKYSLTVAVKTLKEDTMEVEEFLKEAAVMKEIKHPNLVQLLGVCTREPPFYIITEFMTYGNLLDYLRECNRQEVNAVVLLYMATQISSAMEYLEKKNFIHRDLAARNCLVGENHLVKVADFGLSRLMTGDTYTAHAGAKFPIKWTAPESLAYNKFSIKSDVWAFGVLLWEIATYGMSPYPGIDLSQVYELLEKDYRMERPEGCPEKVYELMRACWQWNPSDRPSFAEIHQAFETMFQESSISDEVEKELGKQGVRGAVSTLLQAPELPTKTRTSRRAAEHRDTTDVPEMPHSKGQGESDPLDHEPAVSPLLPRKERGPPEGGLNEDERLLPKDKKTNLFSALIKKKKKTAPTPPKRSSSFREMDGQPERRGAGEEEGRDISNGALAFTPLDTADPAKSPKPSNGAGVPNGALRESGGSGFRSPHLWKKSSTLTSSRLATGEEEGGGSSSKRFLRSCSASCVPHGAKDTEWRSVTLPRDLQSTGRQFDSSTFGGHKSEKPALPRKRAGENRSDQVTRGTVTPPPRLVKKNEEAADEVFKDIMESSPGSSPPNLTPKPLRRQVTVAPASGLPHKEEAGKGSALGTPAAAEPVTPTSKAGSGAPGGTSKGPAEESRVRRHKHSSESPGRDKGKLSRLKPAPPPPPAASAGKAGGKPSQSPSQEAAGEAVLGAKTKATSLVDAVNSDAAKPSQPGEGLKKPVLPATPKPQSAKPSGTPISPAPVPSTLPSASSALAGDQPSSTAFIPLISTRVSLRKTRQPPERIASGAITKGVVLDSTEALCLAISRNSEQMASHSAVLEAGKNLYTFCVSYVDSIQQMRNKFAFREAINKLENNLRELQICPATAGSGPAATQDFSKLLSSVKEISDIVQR

SMILES	ΔTm [1] [°C]	ΔTm [2] [°C]	ΔTm [3] [°C]	ΔTm [4] [°C]	ΔTm [5] [°C]	ΔTm [6] [°C]
Cc1cnc(-c2cnc(NCCNc3ccc(C#N)cn3)nc2-c2ccc(Cl)cc2Cl)[nH]1	0.86	1.98	1.3	14.6	1.17	2.09
COc1cc(C(=O)NC2CCN(C)CC2)ccc1Nc1ncc(C(F)(F)F)c(NCc2ccc(C)cc2N(C)S(C)(=O)=O)n1	0.73	0.29	1.1	-0.29	3.52	5.17
CN(C)C/C=C/C(=O)Nc1ccc(C(=O)Nc2cccc(Nc3ncc(Cl)c(-c4c[nH]c5ccccc45)n3)c2)cc1	6.42	7.89	-0.47	12.9	-1.25	10.2
COc1cnccc1Nc1nc(-c2nn(Cc3c(F)cc(OCCO)cc3F)c3ccccc23)ncc1OC	-0.43	-0.62	-2.9	-5.93	-0.07	-1.95
CC(=O)Nc1cccc(-n2c(=O)n(C3CC3)c(=O)c3c(Nc4ccc(I)cc4F)n(C)c(=O)c(C)c32)c1	-0.1	0.48	0.23	-0.51	0.29	-0.21
O=C(O)CCCc1cc2cc(Cl)ccc2n1S(=O)(=O)c1ccc2ncsc2c1	0.34	0.24	1.03	-2.46	0.26	-0.83
C[C@@]1(Cc2ccc(C#N)cc2)C(=O)N(c2cc(Cl)cc(Cl)c2)c2ncc(C(=O)NC3(c4nc(C5CCC5)no4)CC3)n21	0.13	-0.03	3.08	10.7	3.07	11.8
CNCc1ccc(-c2cc(-c3nc(-c4ccc(S(=O)(=O)C(C)C)cc4)cnc3N)on2)cc1	4.85	-0.24	-0.18	9.94	-0.07	2.41
CC(=O)Nc1nc(CN2CCC[C@H](Cc3cc(C)nc(C)c3)C2)cs1	0.19	0	0.1	-0.34	0.5	0.28
CCS(=O)(=O)c1cc2cc(C[C@](O)(CC(C)(C)c3ccc(F)cc3C(N)=O)C(F)(F)F)[nH]c2cn1	0.15	0.5	0.37	-0.73	0.36	0.03
COc1ccc(S(=O)(=O)N2CCOCC2)cc1Nc1ccc2c(n1)N(C1CCN(C)CC1)[C@H](C)C(=O)N2C	-0.01	0.43	0.44	0.08	0.18	0
CCCCNc1ncc2c(-c3ccc(CN4CCN(C)CC4)cc3)cn([C@H]3CC[C@H](O)CC3)c2n1	11.7	5.95	2.72	4.8	0.43	13.5
CC(C)(C)OC(=O)CN1C(=O)c2c(OCC(=O)O)cccc2Oc2ccc(C(F)(F)F)cc21	0.48	0.55	0.4	1.17	0.51	-0.28
Cc1cc(OC2CCS(=O)(=O)CC2)cc(C)c1-c1cccc(COc2ccc(C(=O)O)c(F)c2)c1	0.14	-1.08	0.23	-0.54	0.7	-1.19
N[C@@H](CC(=O)O)Cn1nnc(-c2ccc(Oc3ncc(Cl)cc3F)cc2)n1	0.91	0.66	-0.24	0.34	0.49	-0.25
OC(c1ccc(-c2ccc(CN3CCN(Cc4ccncc4)CC3)cc2)c(F)c1)(C(F)(F)F)C(F)(F)F	-0.1	0.64	-0.18	-0.86	0.02	-1.1
COc1cc(-c2cn[nH]c2)ccc1C(=O)Nc1ccc2c(c1)CCNCC2	0.96	0.47	0.7	-0.7	0.38	0.13
CSc1nc2c(c(=O)n(C)c(=O)n2C)n1C	0.1	0.27	0.33	-0.85	0.33	-0.13
CN(c1ccc(C(F)(F)F)cc1)S(=O)(=O)c1ccc(C(=O)Nc2nc(-c3ccccn3)cs2)cc1	7.05	10.4	5.15	13.4	1.92	9.24
CCS(=O)(=O)Nc1cccc(Oc2cncc(Nc3ccc(I)cc3F)c2C(N)=O)c1	0.95	0.72	-0.53	-0.71	-2.21	1.45
